Screening results from PubChem.
Hits are enriched below; roughly 2.9% of the tested compounds scored in any of these assays.
S2 tox: Viability Counterscreen for Primary qHTS for Inhibitors of ATXN expression. Potency, µM (series often up to 56.7 µM), usual class: cytotoxic. S2 cells (HEK-293 line with an ATXN2-luciferase reporter) viability, CellTiter-Fluor protease fluorescence, 24 h. hit rate 0.49% among 400,000. AID 651635, 2014; note: nearly all actives have a fitted effect of over 40% in size
ATXN2 expr inh: Primary qHTS for Inhibitors of ATXN expression; HEK-293 ATXN2-luciferase reporter, luminescence, 24 h; Potency, µM (top dose mostly 57 µM), without a hit: at the top dose activity change, negative = inhibition, most hits filed as inhibitors; hit rate 0.72% among 360,000; AID 1745845, 2022; note: % is set by controls: 0 for no effect and ±100 for the full control effect; nearly all actives have a fitted effect of over 55% in size
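qHTS (up to 57 uM final) was run with 24 h compound exposure of reporter cells at 37 °C. Each well was multiplexed: SteadyGlo luminescence measured ATXN2-luciferase expression after a fluorogenic Gly-Phe-AFC viability readout (25 uM final).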
Nrf2 inh: Nrf2 qHTS screen for inhibitors | Potency, µM (series often up to 46 µM), without a hit: at the highest dose activity change, negative = inhibition, most hits filed as inhibitors | hit rate 2.1% among 360,000 | A549 ARE-Fluc reporter, luciferase luminescence, 18-24 h | AID 504444, 2011; note: % is set by controls: 0 for no effect and ±100 for the full control effect; nearly all actives have a fitted effect of over 60% in size
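A549 ARE_Fluc cells, 5000/well, 5% FBS OPTI-MEM; compounds in dose-response, 18-24 h at 37 °C/5% CO2; CellTiter-Fluor viability read (Ex 405/Em 525), then BugLite luciferase luminescence = Nrf2 activity.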
Nrf2 ARE act: qHTS of Nrf2 Activators; hit rate 0.31% among 410,000; Potency, µM (highest dose often 46.1 µM), inactives show at the top dose activation, usual class: activators; AID 624171, 2012; AREc32 ARE-luciferase reporter (MCF7-derived line), luminescence, 24 h; note: % of control where 0% means no effect; nearly all actives have a fitted effect of over 65% in size
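Nrf2 activation is followed as ARE-luciferase induction in the AREc32 line after one day of compound treatment; luminescence is read with Steady-Glo.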
A549 tox: Nrf2 qHTS screen for inhibitors: counterscreen for cytotoxicity; A549 ARE-Fluc cells, CellTiter-Fluor viability, 18-24 h; Potency, µM (doses to about 46 µM), for the others: at the highest dose activity change, negative = cytotoxicity, hits mostly inhibitors; hit rate 0.16% among 390,000; note: % is set by controls: 0 for no effect and ±100 for the full control effect
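A549 ARE-Fluc cells in 5% FBS OPTI-MEM, 5000 cells/well, rested 2 h then exposed to compounds in concentration-response for 18-24 h at 37 °C. Viability by CellTiter-Fluor fluorescence (Ex 405/Em 525) after 30 min; luciferase luminescence (BugLite, 15 min, RT) read afterwards.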
Active calls of the source: *; i = inactive; ? = inconclusive; · = no result shown; [ ] = dose if it differs, or a comment. Calls come from the whole dose curve; as a rule, active = well fitted curve in the direction sought with a large enough effect; inconclusive = small, poorly fitted or top-dose-only effect, or another doubt; inactive = no such curve, though single readings can be large; an effect the other way counts as inactive or inconclusive. Potency is the fitted concentration of half-maximal effect.

SMILES | S2 tox | ATXN2 expr inh | Nrf2 inh | Nrf2 ARE act | A549 tox
O=C(Nc1ccc(S(=O)(=O)C(F)F)cc1)c1ccc2c(=O)n3c(nc2c1)CCC3 | i | -17.2% | 14.6µM* | 2.0% | -10.4%
O=C(C1CCC1)N1CCc2cc(S(=O)(=O)Nc3ccc4c(c3)OCO4)ccc21 | i | -11.2% | 10µM* | 0.4% | -7.7%
COc1ccc(-c2csc(N3CCN(c4cc(C)nc5ccccc45)CC3)n2)cc1OC | 10µM* | ? | 13µM* | -1.5% | 20.6µM*
CC(Sc1nc2ccccc2c(=O)n1C)C(=O)N(C)C1CCCCC1 (stereo unspecified) | ? | -23.2% | 18.4µM* | -0.2% | -17.9%
CCOC(=O)c1c2c(n(Cc3ccccc3)c1C)C(=O)C(=O)c1ccccc1-2 | 15µM* | 18.9µM* | ? | -2.2% | ?
CCCCCCc1cc2cc(C(=O)NCc3ccccc3)c(=N)oc2cc1O | i | -34.1% | ? | -0.7% | 1.6%
O=C(CSc1ncc(C(F)(F)F)cc1Cl)N1CCN(S(=O)(=O)c2ccc(Cl)cc2)CC1 | i | -1.9% | ? | -0.9% | 2.9%
CC1C(=O)C(C)C(c2cc(Cl)ccc2O)NC1c1cc(Cl)ccc1O (stereo unspecified) | · | 25.1µM* | ? | -2.8% | ?
CSc1nc(-c2ccc(C)cc2)[nH]c1S(=O)(=O)c1ccccc1 | i | -4.8% | 18.4µM* | 2.6% | -10.5%
COc1ccc(CNS(=O)(=O)NCc2ccccc2)cc1OC | i | -3.0% | -10.3% | -0.7% | -0.6%
COc1cc(C(=O)Oc2c(CN3CCOCC3)cc(Cl)c3cccnc23)cc(OC)c1OC | 1.58µM* | 1.58µM* | 8.7% | ? | -3.6%
NC(=O)c1ccsc1NC(=O)COC(=O)CSc1ccc(Cl)cc1 | i | -11.1% | 0.1% | 0.2% | 8.8%
CC(C)(O)CC[C@@H](O)[C@](C)(O)[C@H]1CC[C@@]2(O)C3=CC(=O)[C@@H]4C[C@@H](O)[C@@H](O)C[C@]4(C)C3CC[C@]12C (stereo partly specified) | i | 8.9% | 6.2% | -0.9% | -1.7%
O=C(Nc1cccc2ncccc12)c1ccccc1F | i | 0.5% | 7.8% | 12.6µM* | -8.5%
COc1ccc(CCNC(=O)c2ccc(F)c(S(=O)(=O)N3CCCCC3)c2)cc1 | ? | · | · | -0.7% | ·
COc1ccc(NC(=O)C#Cc2ccccc2)cc1 | i | 27.5% | -26.7% | 14.1µM* | -10.9%
C=CCN1c2ccccc2[C@]23C[C@@H](C(=O)OC)N(C(=O)c4ccc(Br)cc4)C2=NC(C(=O)OC)=C(C(=O)OC)[C@H]13 | ? | ? | ? | 0.0% | ?
C=CCN1C(=O)CSc2ccc(C(=O)NCc3ccco3)cc21 | ? | -0.7% | 15.6% | 6.1% | 7.2%
Cc1c(C(=O)NCc2ccccc2Cl)sc2nc3n(c(=O)c12)CCCC3 | · | · | -12.7% | 0.4% | -9.8%
CC(C)(C)OC(=O)N(Cc1ccccc1)Cc1cccc(OCc2cccc(NC(=O)C3CC3)c2)c1 | i | -24.9% | 25.9µM* | 6.2% | -5.6%
Cc1cnn(CCC(=O)NNC(=S)Nc2ccc(F)cc2)c1 | i | -11.2% | -8.4% | -0.6% | -2.2%
COc1ccc(C(=O)Oc2c(CN3CCOCC3)cc(Cl)c3cccnc23)cc1 | ? | ? | -1.1% | 17.1% | -16.5%
Cc1cccc(Nc2sc(C(=O)c3ccc(Cl)cc3)c(N)c2C(N)=O)c1 | i | 1.1% | · | 7.5% | 0.8%
Cc1ccc2[nH]c(C)c(/C=C/c3cc[n+](C)cc3)c2c1 | ? | ? | ? | 6.9% | -20.8%
CCc1nc(N2CCN(C(=O)c3ccco3)CC2)c(C#N)c2c1COC(C)(C)C2 | i | -16.8% | 14.6µM* | 0.0% | -9.7%
SMILES | S2 tox | ATXN2 expr inh | Nrf2 inh | Nrf2 ARE act | A549 tox
Nn1c(COc2ccc(Cl)cc2)n[nH]c1=S | i | 15.8%[11.3 µM] | 8.3% | -0.2% | -1.2%
COc1ccc(S(=O)(=O)CC(=O)Nc2ccccc2Cl)cc1 | i | -5.6% | -20.5% | -0.5% | 2.0%
O=C(CNc1ccc(F)cc1)N/N=C/c1c(O)ccc2ccccc12 | ? | 4.47µM* | -17.2% | -1.3% | -4.9%
CCOc1ccc(OCC)c(S(=O)(=O)NCCOC23CC4CC(CC(C4)C2)C3)c1 | ? | ? | ? | 0.4% | -0.2%
O=S(=O)(/C=C/C=C/S(=O)(=O)c1ccccc1)c1ccccc1 | 7.52µM* | ? | 25.9µM* | -3.2% | ?
Cc1cnc2c3c(cc(Cl)c2c1)-c1ccccc1S(=O)(=O)N3 | · | · | 6.51µM* | · | 16.4µM*
O=C1CN(c2nc(-c3cccnc3)nc3sc4c(c23)CCCC4)CCN1 | ? | -2.3%[11.3 µM] | 11.6µM* | 3.1% | -0.9%
COc1cc(NC(=O)COn2nnc3ccc(S(C)(=O)=O)cc32)cc(OC)c1 | ? | -7.3% | -11.6% | 21.0% | -11.5%
COC(=O)Cn1c(SCCOc2ccccc2Cl)nc2ccccc21 | i | 5.6% | 23.1µM* | 3.2% | -9.7%
COc1cc(Nc2c3ccccc3nc3ccccc23)cc(OC)c1OC | 17.8µM* | ? | ? | 9.3% | ?
COc1cccc(OC)c1C(=O)Nc1c(C(=O)N2CCN(C)CC2)oc2ccccc12 | ? | · | -7.6% | 0.3% | -5.4%
COc1ccc(C(=O)/C=C/C(=O)N(CC(=O)NC2CCCCC2)Cc2cccs2)c(O)c1 | 26.7µM* | ? | ? | 0.8% | ?
COc1ccc(-c2csc(NC(=O)c3ccccc3S(C)(=O)=O)n2)cc1 | i | · | 16.4µM* | 2.3% | -11.0%
Cc1ccccc1CSc1nc2n(n1)C(c1cccs1)C1=C(CCCC1=O)N2 (stereo unspecified) | i | -20.3% | ? | 2.4% | -27.5%
CC(C)CN(CC(C)C)S(=O)(=O)N1CCC(C(=O)NCc2ccc(F)cc2)CC1 | i | -8.5% | -2.2% | 0.2% | ?
CCN(CC(=O)NC(C)(C)C)Cc1nc2c(Br)cc(Br)cc2c(=O)[nH]1 | ? | 17.8µM* | -13.0% | 7.4% | -13.2%
CCC(=O)Nc1ccc(C(=O)OCC(=O)c2ccc(C)c([N+](=O)[O-])c2)cc1 | i | 10.0% | 7.31µM* | 0.1% | ·
COc1ccc(/C=C2\SC(=S)N(CC(=O)N(C)C3CCS(=O)(=O)C3)C2=O)cc1 (stereo unspecified) | i | 19.8% | 0.0% | 8.0% | ?
Cn1c(=O)c2sccc2n(Cc2cccc(Br)c2)c1=O | i | -21.5% | 10.3µM* | -0.2% | -0.6%
